Test results: PubChem BioAssay AID463173 (ICCB-Longwood Screening Facility, Harvard Medical School, 2010)
About 4,300 (8.3%) of roughly 52,000 compounds were called active. Rule as the data show it: active = survival mostly below about 52% (no sharp cut-off); inactive = mostly above about 56%. Shown is part of a subset that was picked to be rich in actives.

These compounds were tested on DeltatarO mutant (assay: growth inhibition of S. aureus wild type versus tarO mutant, primary screen, teichoic acid synthesis inhibitors, RN4220, OD600 (AID 463173)). Settings: OD600, 18 h, active compounds read low, screened at 18.75 µg/mL (by protocol).

Row | SMILES | survival
1 | Cc1ccc(-n2ncc(C(=O)N3CCN(C4CCCCC4)CC3)c2C2CCN(C(=O)OC(C)(C)C)CC2)cc1 | 82% (inactive)
2 | Cc1ccc(C2=NN(CC(=O)NCCCN(CC(C)C)CC(C)C)C(=O)CC2)cc1 | 83% (inactive)
3 | O=C(N/N=C/c1ccco1)C1CN(S(=O)(=O)c2ccccc2)CCN1S(=O)(=O)c1ccccc1 (centres undefined) | 1% (active)
4 | O=C(CSc1nnc(COc2ccc(F)cc2)o1)N1c2ccccc2CCc2ccccc21 | 65% (inactive)
5 | Cc1ccc(-c2nc(N3CCCC(C)C3)c3ccccc3n2)cc1 (centres undefined) | -2% (active)
6 | Cc1ccc(CNS(=O)(=O)c2ccc(-c3cnc(C4CC4)o3)cc2)cc1 | 76% (inactive)
7 | CCCCN1CC(c2nc3ccccc3n2CCCCOc2cc(C)cc(C)c2)CC1=O (centres undefined) | 33% (active)
8 | CCOc1ccc(C2c3[nH]c4ccccc4c3CCN2C(=O)CCc2ccccc2)cc1 (centres undefined) | 116% (inactive)
9 | CCc1ccc(OCc2nc(-c3ccc(-n4cccc4)cc3)no2)cc1 | 82% (inactive)
10 | COC(=O)c1cccnc1-n1c(=O)c2cccnc2n(CC(=O)Nc2c(C)cc(C)cc2C)c1=O | 82% (inactive)
11 | CCc1ccc(NC(=O)c2ccc3c(c2)nnn3CC)cc1 | -4% (active)
12 | CSc1ccc(NC(=O)C2CCN(c3ncccn3)CC2)cc1 | 110% (inactive)
13 | COc1ccc(CCNC(=O)c2ccc(Cn3c(=O)c4cccn4c4cccnc43)cc2)cc1OC | 48% (active)
14 | CCc1[nH]nc2c1C(c1ccc(F)c(Oc3ccccc3)c1)C(C#N)=C(N)O2 (centres undefined) | 80% (inactive)
15 | CCCNC(=O)c1cc2nc(-c3ccc(Br)cc3)cc(C(F)(F)F)n2n1 | 51% (active)
16 | Cc1ccc(-c2noc(CSc3nnc(C)n3-c3ccc(C)c(C)c3)n2)cc1 | 75% (inactive)
17 | O=C(Cn1nc2c(cc1=O)CCCC2)Nc1ccc(F)cc1F | 118% (inactive)
18 | O=C(Nc1nnc(N2CCCCCC2)s1)Nc1ccccc1C(F)(F)F | 80% (inactive)
19 | CCc1cnc2c(c1SCC(=O)NCc1ccc(F)cc1)c(=O)n(C)c(=O)n2C | 119% (inactive)
20 | COc1c(C)cc(S(=O)(=O)Nc2cccc(-c3ccc(N4CCOCC4)nn3)c2)c(C)c1C | 91% (inactive)
21 | COc1cc(NS(=O)(=O)c2cc3c(cc2C)N(C)CCO3)cc(OC)c1OC | 90% (inactive)
22 | Cc1ccc(-c2nc(SCc3ccc(Br)cc3)n3[nH]c(=O)cc3n2)cc1 | 37% (active)
23 | O=C(c1ccco1)n1nc(-c2ccccc2)nc1NCc1ccc(F)cc1 | 65% (inactive)

Row | SMILES | survival
24 | NC(=O)c1ccc2nc(N)sc2c1 | 102% (inactive)
25 | Cc1ccc(CSc2nc3ccc(NC(=O)COc4ccccc4)cc3s2)cc1 | 87% (inactive)
26 | COC(=O)CSc1nnc(-c2ccccc2)n1C | 97% (inactive)
27 | Cc1ccc(NC(=O)CSc2nc3ccc(NC(=O)COc4ccc(C)cc4)cc3s2)cc1 | 83% (inactive)
28 | Cc1cccc(Cc2c(C)nc3nc(SCc4ccccc4Cl)nn3c2C)c1 | -9% (active)
29 | Cc1ccc(NC(=O)COc2ccc(-c3nn(C)c(=O)c4ccccc34)cc2)cc1 | 48% (inactive)
30 | CCn1c2c(c(=O)n3ncc(C(=O)Nc4ccc(OC(F)(F)F)cc4)c13)CN(Cc1ccc(OC)cc1)CC2 | 94% (inactive)
31 | CCOc1ccc(CNC(=O)C2CCN(C(=O)N3CC(CC)Oc4ccc(C)cc43)CC2)cc1OC (centres undefined) | 77% (inactive)
32 | O=c1oc2cc(O)ccc2cc1-c1nnc(Nc2ccccc2F)s1 | 59% (inactive)
33 | Cc1cccc(N(CC(=O)Nc2cccc(Cl)c2C)S(C)(=O)=O)c1C | 61% (inactive)
34 | Cc1ccc(NC(=O)Cn2nnc(C(=O)NCCc3ccccc3)c2N)cc1Cl | 105% (inactive)
35 | Cc1cc(C)cc(N(CC(=O)NCc2ccco2)C(=O)c2snc(C(N)=O)c2N)c1 | 93% (inactive)
36 | O=C(NCc1ccccc1)C(=O)NCC(c1cccs1)S(=O)(=O)c1cccs1 (centres undefined) | 91% (inactive)
37 | COc1ccc(CNC(=O)C(=O)NCC(c2ccco2)S(=O)(=O)c2cccs2)cc1 (centres undefined) | 60% (inactive)
38 | COc1cccc(CNC(=O)c2ccc(-c3nc(CS(=O)(=O)c4ccccc4)c(C)o3)cc2)c1 | 72% (inactive)
39 | Cc1cc(C)nc(SCC(=O)Oc2ccc3oc(=O)cc(C)c3c2)n1 | 95% (inactive)
40 | COc1ccc2oc(-c3ccc(C)c(NC(=O)c4ccc(-c5ccccc5[N+](=O)[O-])o4)c3)nc2c1 | 42% (active)
41 | O=C(NCc1cccc(Cl)c1)c1ccc(NC(=O)N2CCSc3ccccc32)cc1 | 57% (inactive)
42 | O=C(Nc1nnc(S(=O)(=O)Nc2ccccc2)s1)c1ccccc1Cl | 52% (inactive)
43 | O=C(/C=C/c1ccco1)OCCN1CCOCC1 | 69% (inactive)
44 | Cn1c(=O)oc2cc(S(=O)(=O)CCC(=O)NCc3ccccc3)ccc21 | 77% (inactive)
45 | COc1ccc(NC(=O)C2=C(C)Nc3ncnn3C2c2ccc[nH]2)cc1 (centres undefined) | 94% (inactive)
46 | O=C(Cn1nc(-c2ccc(Cl)cc2)c2ccccc2c1=O)NCCN1CCOCC1 | 97% (inactive)

Row | SMILES | survival
47 | COc1ccc(OC)c(CNC(=O)c2ccc(Sc3ccc(Cl)cc3)c(NC(C)=O)c2)c1 | 83% (inactive)
48 | CCNC(=O)c1nn(-c2ccccc2C)nc1CO | 106% (inactive)
49 | COc1ccc(Nc2oc(/C=C/c3cccc(OC)c3)nc2C#N)cc1 | 100% (inactive)
50 | CS(=O)(=O)c1oc(-c2ccc(F)cc2)nc1S(=O)(=O)c1ccc(Cl)cc1 | -5% (active)
51 | Cc1ccc(C(=O)NCc2nnnn2-c2ccc(C)c(C)c2)cc1 | 115% (inactive)
52 | CCCSc1nc2sc3c(c2c(=O)n1-c1ccccc1)CCC(C)C3 (centres undefined) | 2% (active)
53 | COc1ccc(CNC(=O)C(C)n2ccc3cc(S(=O)(=O)N4CCCC4)ccc32)cc1OC (centres undefined) | 85% (inactive)
54 | CCOc1ccccc1N(CC)C(=O)Cn1ncc2c1-c1ccccc1OC2 | 62% (inactive)
55 | COc1cccc(NC(=O)CSc2nnc(NC(=O)NC3CCCCC3)s2)c1 | 75% (inactive)
56 | N#CC1=C(N)OC2=C(C(=O)CCC2)C1c1ccccc1C(F)(F)F (centres undefined) | 78% (inactive)
57 | Cc1cccc(NC(=O)CSc2ncc(-c3ccc(Br)cc3)[nH]2)c1 | 110% (inactive)
58 | Clc1ccc(-c2nnn3c2nc(N2CCCCC2)c2ccccc23)cc1 | 25% (active)
59 | CCC(C(=O)Nc1cc(F)ccc1F)n1nc(C)c2c(C)n(-c3ccc(C)cc3)nc2c1=O (centres undefined) | 87% (inactive)
60 | CCOC(=O)c1ccccc1NC(=O)c1cc2ccc3cccnc3c2[nH]1 | 117% (inactive)
61 | CCOc1ccc(-c2cnc(NCc3ccc(OC)cc3OC)n2C)cc1 | 37% (active)
62 | COc1ccc(Cn2c(=O)c3oc4ccccc4c3n(Cc3ccccc3)c2=O)cc1 | 82% (inactive)
63 | Cc1cccc(Cn2c(=O)n(CCc3ccccc3)c(=O)c3c(C)c(C)sc32)c1 | 111% (inactive)
64 | Cc1ccc(-c2nnc3c4ccccc4c(-c4ccccc4)nn23)cc1 | 134% (inactive)
65 | COc1cc(NC(=O)C(NS(=O)(=O)c2ccc3c(c2)CCCC(=O)N3)C(C)C)cc(OC)c1 (centres undefined) | 71% (inactive)
66 | Cc1ccc(CNC(=O)CCC(=O)N2CC(C)Sc3ccccc32)cc1 (centres undefined) | 45% (active)
67 | Cc1ccc(-c2nc3scc(CCNS(=O)(=O)c4ccc(Oc5ccccc5)cc4)n3n2)cc1 | 115% (inactive)
68 | O=C(NC1CCCCC1)c1c[nH]c2ccc(S(=O)(=O)Nc3ccccc3F)cc2c1=O | 83% (inactive)
69 | O=C(c1cnc(N2CCOCC2)c2ccccc12)N1CCN(c2ccccc2F)CC1 | 71% (inactive)

Row | SMILES | survival
70 | CCN1C(=O)c2ccccc2S(=O)(=O)c2ccc(C(=O)NCc3ccc(C)cc3)cc21 | 61% (inactive)
71 | Cc1nc2ccc(S(=O)(=O)CCC(=O)Nc3ccc(C)c(C)c3)cc2s1 | 107% (inactive)
72 | CCOc1ccccc1CNC(=O)c1ccc2c(c1)sc1nc(-c3ccccc3)cn12 | 67% (inactive)
73 | Cc1cc(F)ccc1NC(=O)C1CCN(C(=O)c2cnn(-c3ccccc3)c2-n2cccc2)CC1 | 80% (inactive)
74 | CCOc1ccc(Nc2c(S(=O)(=O)c3ccc(Cl)cc3)cnc3ccc(OC)cc23)cc1 | 67% (inactive)
75 | Cc1onc(-c2ccccc2Cl)c1C(=O)Oc1ccc(Br)cc1 | 41% (active)
76 | COc1ccc(NC(=O)Cc2coc3cc(C)cc(C)c23)c(OC)c1 | 60% (inactive)
77 | CCS(=O)(=O)N1CCc2cc(C(=O)Nc3cc([N+](=O)[O-])ccc3C)ccc21 | 40% (active)
78 | CCCCC(=O)Nc1cccc(OCc2cc(=O)n3ccccc3n2)c1 | 87% (inactive)
79 | CCCOc1ccc(NC(=O)CC2C(=O)N(c3ccc(C)cc3)C(=O)N2C(C)C)cc1 (centres undefined) | 128% (inactive)
80 | Cc1ccc(C)c(NC(=O)C(Cc2ccccc2)n2cccc2)c1 (centres undefined) | 107% (inactive)
81 | CCN(Cc1ccccc1)C(=O)c1cc2ccc3cccnc3c2[nH]1 | 49% (inactive)
82 | CCOc1ccc(S(=O)(=O)NCC(c2ccc(N(C)C)cc2)N2CCCC2)cc1 (centres undefined) | 107% (inactive)
83 | COc1ccc(-c2cc(C(=O)NCc3ccccc3)c3c(-c4ccccc4)[nH]nc3n2)cc1 | 93% (inactive)
84 | CCOc1ccc(N2CC(c3nc4ccccc4n3CCC3CCCCC3)CC2=O)cc1 (centres undefined) | 33% (active)
85 | O=C(CSc1ncc(-c2ccccc2)[nH]1)Nc1cccc(Br)c1 | 9% (active)
86 | COc1ccc(NC(=O)c2ccc3c(=O)n4nc(Nc5cccc(Cl)c5C)sc4nc3c2)cc1 | 67% (inactive)
87 | COc1cccc(NC(=O)c2c(-c3ccc(C)cc3)nnc3ccccc23)c1 | 78% (inactive)
88 | COc1ccc(-c2cnnn2-c2ccc(NC(=O)c3ccccc3OC)cc2)cc1 | 107% (inactive)
89 | CC(=O)N1c2ccc(S(=O)(=O)N3CCCCCC3)cc2CC1C(=O)NCc1cccc(F)c1 (centres undefined) | 65% (inactive)
